About 1,300 (0.68%) of roughly 190,000 compounds were called active. Many of the other results were omitted from the sample, so actives are more common in it than they were. Values without a mark were called inactive. Rule as the data show it: active = inhibition above about 50%; inactive = the rest.

This is an account of results in PubChem BioAssay AID1220 (Sanford-Burnham Center for Chemical Genomics, 2008).

The target in this experiment is Mannose-6-phosphate isomerase (Homo sapiens) (UniProt P34949). Description: human PMI inhibitors, high substrate, primary screen, biochemical, fluorescence intensity, high mannose 6-phosphate (AID 1220). To be noted: recombinant PMI enzyme, coupled fluorescence intensity; at 20 µM; active compounds read high.
Mannose-6-phosphate isomerase (Homo sapiens), sequence (P34949 whole entry, looked up): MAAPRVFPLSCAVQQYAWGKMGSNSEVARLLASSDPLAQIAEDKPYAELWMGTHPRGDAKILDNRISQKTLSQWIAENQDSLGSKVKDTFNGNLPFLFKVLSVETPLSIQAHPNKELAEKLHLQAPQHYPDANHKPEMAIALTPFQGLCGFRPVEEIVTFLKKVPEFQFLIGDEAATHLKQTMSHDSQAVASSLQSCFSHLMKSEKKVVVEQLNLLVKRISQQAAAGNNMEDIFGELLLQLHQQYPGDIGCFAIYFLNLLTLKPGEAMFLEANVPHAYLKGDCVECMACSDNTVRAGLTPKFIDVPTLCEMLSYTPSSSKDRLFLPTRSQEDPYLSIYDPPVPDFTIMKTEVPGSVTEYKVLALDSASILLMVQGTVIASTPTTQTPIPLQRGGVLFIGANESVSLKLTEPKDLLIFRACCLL
For the compound `O=C(NCCCN1CCOCC1)C(Sc1ccccc1)c1ccccc1` (stereo not given), the inhibition (commonly the drop in the measured response relative to a control, in per cent) is 9.2%.

Turning to `Cc1ccc(NC(=O)CCNC(=O)c2ccco2)cc1F`, the inhibition was -1.2%.

Consider `CC(C)=C1C2C=CC1C(C(=O)Nc1cccc(C)c1)C2C(=O)O` (stereo not given), for which the inhibition was 0.3%.

Take `Cc1ccc(/C=C/C(=O)c2ccccc2)cc1`: the inhibition is 11.2%.

On to `CNc1ccc(/C=C(\C#N)c2ccccn2)cc1[N+](=O)[O-]`, for which the inhibition was -3.1%.

As to `Cn1nc(-c2ccc(C(=O)O)cc2)c2ccccc2c1=O`, the inhibition is -4.7%.

Take `Cc1cccc(C(=O)NCCN(C)C)c1`: the inhibition is 3%.

With `O=C(Cc1ccccc1F)NCC(c1ccco1)N1CCCCC1` (stereo not given), the inhibition was -5.8%.

With `Cc1ccc(S(=O)OCC(=O)Nc2cc(Cl)ccc2N2CCOCC2)cc1` (stereo not given), the inhibition is 52% (active).

In the case of `Cn1cccc1C(=O)C(=O)Nc1ccc(Cl)cc1`, the inhibition was -0.1%.

Consider `O=C(O)CCc1c(C(=O)O)[nH]c2ccccc12`, for which the inhibition is -4.7%.

`CNc1nc2[nH]c(=O)c3c(c2s1)OC(N)=C(C#N)C3c1cccc(F)c1` (stereo not given): the inhibition was 54.7% (active).

For the compound `O=C1C2C3C=CC(C3)C2C(=O)N1CNc1ccc(O)cc1` (stereo not given), the inhibition was 58.4% (active).

Consider `Cc1cc(-c2ccccc2)nc(N(C)N)c1S(C)(=O)=O`, for which the inhibition was -2.2%.

On to `CCOC(=O)/C(C#N)=C\c1ccc(OC)c(OC)c1`, for which the inhibition was -3.6%.

Turning to `CN(c1ccccc1)S(=O)(=O)c1ccc(Cl)c(C(=O)Nc2ccc(-c3nc4ccccc4[nH]3)cc2)c1`, the inhibition was 3.8%.

Consider `Oc1c(Cl)cc(Cl)cc1C=Nc1ccc(Br)cc1`, for which the inhibition was 17.7%.

Take `Cc1[nH][nH]c(=O)c1C(c1cc([N+](=O)[O-])ccc1O)c1c(C)[nH][nH]c1=O`: the inhibition is 31.8%.

Regarding `CC(C)Cn1c(N)c(C(=O)NCCN2CCOCC2)c2nc3ccccc3nc21`, the inhibition was 20.7%.

Turning to `O=C(c1ccncc1)N(c1ccc2oc3c(c2c1)CCCC3)S(=O)(=O)c1cccc([N+](=O)[O-])c1`, the inhibition was 6%.

Take `Cc1cc(C(=O)COc2cccnc2[N+](=O)[O-])c(C)n1-c1ccccc1`: the inhibition is 53.3% (active).

Turning to `CN(C)S(=O)(=O)c1cccc(NC(=S)NC2CCCCC2)c1`, the inhibition was -2.3%.

Regarding `O=C(Nc1cccc(N=Cc2cc(Br)cc(Br)c2O)c1)c1ccco1`, the inhibition is 53.4% (active).

As to `CCOc1c(OC(C)=O)ccc(/C=C/c2ccc3cccc(OC)c3n2)c1[N+](=O)[O-]`, the inhibition was 11.3%.

Consider `CN1CCN(c2nc(-c3ccc(Cl)s3)cs2)CC1`, for which the inhibition is -4.8%.

In the case of `CC(C)c1ccc(C(=O)CSc2n[nH]c(-c3ccncc3)n2)cc1`, the inhibition is 4.3%.

Regarding `COC(=O)Cc1ccc2oc(-c3cccnc3)nc2c1`, the inhibition was 1.9%.

As to `CC(=O)N1C(C)(C)CC(=NOS(=O)(=O)c2ccccc2)CC1(C)C`, the inhibition was -21.1%.

As to `Cc1nc2ccccc2nc(C)c1=NO`, the inhibition was 54.2% (active).

With `O=C(NC(=S)Nc1ccc2c(c1)C(=O)c1ccccc1C2=O)c1ccc(F)cc1`, the inhibition was -25.8%.

As to `O=S(=O)(Cc1ccccc1)NCC1CCCN(Cc2ccc3nonc3c2)C1` (stereo not given), the inhibition was 7.4%.

For the compound `Cc1ccc2[nH]c3c(=O)n(CCN4CCNCC4)cnc3c2c1`, the inhibition was 24.5%.

Consider `COC(=O)c1ccc(S(=O)(=O)N2CCCCC2)o1`, for which the inhibition was 9%.

For the compound `C=CCNc1cc(N2CCCC2)ccc1[N+](=O)[O-]`, the inhibition is 51.8% (active).

For the compound `C=CCNC(=S)Nc1ccc2nsnc2c1`, the inhibition was 9.9%.

`CCCCS(=O)(=O)Nc1ccc(C)cn1`: the inhibition is 57.3% (active).

Consider `COc1cccc(C2=NCCc3cc4c(cc32)OCO4)c1OC`, for which the inhibition was 1.3%.

In the case of `C/C(=N/NC(=O)c1ccccc1)C(=O)O`, the inhibition was 33.7%.

With `Cc1nn(-c2ccccc2)c(C)c1/C=C/C(=O)OCC(=O)NC1CCS(=O)(=O)C1` (stereo not given), the inhibition is -6.3%.

For `COc1ccc(NC(=S)NCC2CCN(c3ccc(OC)cc3)C2)cc1` (stereo not given), the inhibition is 55.3% (active).

With `CC(=O)Oc1ccc2c(c1)c(C(C)=O)c(C)n2C`, the inhibition was -2.9%.

Take `CCOc1cc(C(=O)Nc2ccc3c4c(cccc24)C(=O)N3CC)cc(OCC)c1OCC`: the inhibition is -4.4%.

For `Cc1nn2cnc3sc4c(c3c2nc1=O)CCCC4`, the inhibition was 1.4%.

For `COc1ccc(NC(=O)N2CCN(S(C)(=O)=O)CC2)cc1OC`, the inhibition was 14%.

Turning to `CCOC(=O)c1ccc(NC(=O)C(C)N2C(=O)c3ccccc3C2=O)cc1` (stereo not given), the inhibition was 5%.

Regarding `O=C(OC1CCN(c2ncc(C(F)(F)F)cc2Cl)CC1)c1ccccc1`, the inhibition is 11.4%.

`Cn1c(=O)[nH]c(=O)c2c1nc(N1CCOCC1)n2CC(O)COc1ccc2ccccc2c1` (stereo not given): the inhibition is 6.5%.

With `COc1ccc(C(=O)NCCSc2ccccc2)cc1`, the inhibition was 7.1%.

`COc1ccc(S(=O)(=O)NNC(=O)C2CC(c3cccnc3)=NO2)cc1` (stereo not given): the inhibition is -11%.

Turning to `CCC(Sc1ccc2nnc(-c3ccc(OC)c(OC)c3)n2n1)C(=O)O` (stereo not given), the inhibition was -19.3%.

On to `CN(Cc1cc([N+](=O)[O-])c2cccnc2c1O)C1CCCCC1`, for which the inhibition was 51.8% (active).

As to `CN(C)c1ccc2c(O)cc(=O)n(C)c2c1`, the inhibition is 56.1% (active).

On to `COc1cc(CNCCCCO)ccc1OCc1ccccc1F`, for which the inhibition was 2.9%.

Regarding `CCC(=O)NCCNc1nc2cc(C)cc(C)c2cc1C#N`, the inhibition is 12.8%.

For the compound `O=C(NCc1ccccc1)C1=C[C@@H](c2ccc(C(F)(F)F)cc2)C[C@@H](OCc2ccc(CO)cc2)O1`, the inhibition was 50.2% (active).

On to `Cc1ccc(C2C(C#N)=C(N)SC(N)=C2C#N)o1`, for which the inhibition was -7.3%.

Turning to `COC(=O)CCC/C=C1/SCC(NC(=O)c2ccccc2)/C1=N/O` (stereo not given), the inhibition is -7.4%.

As to `Cc1ccc(/C(N)=N/OC(=O)c2cccc(F)c2)cc1`, the inhibition is 3.9%.

As to `COCCn1c(Cc2ccccc2)nnc1SCC(=O)NC(C)(C)C`, the inhibition is -1.6%.

In the case of `S=C(Nc1ccc2nc(-c3ccccn3)c(-c3ccccn3)nc2c1)N1CCOCC1`, the inhibition was -7.8%.
